A short description of assay [1]: qHTS assay to identify small molecule agonists of the vitamin D receptor (VDR) signaling pathway - cell viability counter screen (AID 743224). Note: series mostly up to about 63 µM; nearly all actives have a fitted effect of over 50% in size. Summed up: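 VDR-bla cell line, quantitative HTS format; 16 h compound incubation (37C, 5% CO2); ATP-based CellTiter-Glo luminescence measured in the reporter assay wells.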
Assay [2] can be described thus: qHTS assay to identify small molecule agonists of the NFkB signaling pathway (AID 1159509; active = well fitted curve in the direction sought with a large enough effect in the signal ratio in the repeat runs, not every such curve was filed as active; the % refers to the signal ratio; note: series mostly up to about 61 µM). Summed up: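 NFkB-bla ME-180 cells carry a beta-lactamase reporter under an NF-kB response element. They were plated overnight, then exposed to compounds for 5 h at 37 C. Read-out is LiveBLAzer FRET after 1.5 hr at room temperature (405 nm excitation; 460/530 nm emission).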

Assay [3] can be described thus: qHTS assay to identify small molecule agonists of the NFkB signaling pathway - cell viability counter screen (AID 1159515; calls by dose curve; note: series mostly up to about 61 µM; nearly all actives have a fitted effect of over 55% in size). Summed up: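 Viability in NFkB-bla ME-180 cells was measured by CellTiter-Glo luminescence, 30 min room temperature, in wells already treated 5 hr with compounds and read for reporter FRET.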
The nature of assay [4]: qHTS assay to identify small molecule agonists of the endoplasmic reticulum stress response signaling pathway (AID 1159516; active = well fitted activation curve with a large enough effect in the signal ratio in the repeat runs, not every such curve was filed as active; the % refers to the signal ratio). In outline: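 ER stress element reporter (bla) in HeLa. 1,500 cells/well, overnight attachment; 5 hr compound; 2 hr RT substrate; dual-emission fluorescence.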
A short description of assay [5]: qHTS assay to identify small molecule agonists of the endoplasmic reticulum stress response signaling pathway - cell viability counter screen (AID 1159517; calls by dose curve; note: series mostly up to about 61 µM; nearly all actives have a fitted effect of over 50% in size). Summed up: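 HeLa cells carrying an ESRE-driven beta-lactamase reporter receive compound for 5 hr at 37 C. Cell viability is then gauged with CellTiter-Glo by luminescence, 30 min at room temperature.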
For assay [6], the target named is Nuclear receptor ROR-gamma (Homo sapiens) (UniProt P51449). Briefly: qHTS assay to identify small molecule antagonists of the retinoid-related orphan receptor gamma (ROR-gamma) signaling pathway (AID 1159521; note: nearly all actives have a fitted effect of over 50% in size; note: potency is the fitted concentration of half-maximal effect). In outline: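 CHO Tet-on RORγ, RORE-luc reporter. Cpd 2 h pre-incubation, then dox hyclate 1 uM final, 16 h, 37 C/5% CO2. ONE-Glo luminescence; decrease = antagonist.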

The nature of assay [7]: qHTS assay to identify small molecule agonists of the AP-1 signaling pathway - cell viability counter screen (AID 1159525; calls by dose curve; note: nearly all actives have a fitted effect of over 55% in size). Summed up: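 Luminescent ATP readout (Cell Titer Glo, 30 min RT), normalised to DMSO and tetra n-octyl ammonium bromide controls. Cells were ME-180 AP-1-bla in 0.5% dialyzed FBS Opti-MEM, with a 5 h, 37 °C compound exposure.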
The nature of assay [8]: qHTS assay to identify small molecule agonists of the AP-1 signaling pathway (AID 1159526; calls by dose curve).
The target of assay [9] is Retinoic acid receptor RXR-alpha (Homo sapiens) (UniProt P19793). Briefly: qHTS assay to identify small molecule agonists of the RXR signaling pathway (AID 1159527; calls by dose curve; note: nearly all actives have a fitted effect of over 35% in size). In outline:
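Read-out: beta-lactamase FRET ratio (405 nm excitation, 460 and 530 nm emission) after 2 hr substrate loading at room temperature. Cells were RXR-alpha-UAS-bla HEK 293T treated with compounds for 16 hr in 2% charcoal-stripped FBS medium.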

Assay [10] is described as follows: qHTS assay to identify small molecule agonists of the RXR signaling pathway - cell viability counter screen (AID 1159529). Note: nearly all actives have a fitted effect of over 50% in size. Note: potency is the fitted concentration of half-maximal effect. Summed up:
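HEK 293T RXRa-bla cells, 2% CS-FBS; 5 h settle; cpd 16 h 37 C, 5% CO2; CellTiter-Glo 30 min RT, luminescence. Tetraoctyl ammonium bromide as positive control.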

The nature of assay [11]: qHTS assay to identify small molecule antagonists of the retinoid acid receptor (RAR) signaling pathway - cell viability counter screen (AID 1159551). Note: nearly all actives have a fitted effect of over 35% in size. Summed up:
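Following overnight attachment, C3RL4 reporter cells received DMSO-dissolved compounds and then retinol (1 uM final). Six hours later at 37 C, ATP content was measured by CellTiter-Glo luminescence.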

The nature of assay [12]: qHTS assay to identify small molecule antagonists of the retinoic acid receptor (RAR) signaling pathway (AID 1159552; note: nearly all actives have a fitted effect of over 50% in size). In outline:
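Cells of the C3RL4 line were seeded, incubated overnight, then dosed with compounds in DMSO followed immediately by retinol (1 uM final). Six hours later luciferase detection reagent went in; signal was measured after 30 min at RT.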

The nature of assay [13]: qHTS assay to identify small molecule agonists of the retinoic acid receptor (RAR) signaling pathway (AID 1159553). In outline:
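Cell line C3RL4, RARE luciferase reporter. Treatment: compounds in DMSO, 6 hr, 37 C, 5% CO2, after overnight plating. Detection: luminescence, 30 min RT after reagent.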

The nature of assay [14]: qHTS assay to identify small molecule antagonists of the vitamin D receptor (VDR) signaling pathway - cell viability counter screen (AID 743225). Note: nearly all actives have a fitted effect of over 50% in size. In outline: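 Read-out: CellTiter-Glo luminescence measured 30 min after reagent addition at room temperature. Cells were VDR-bla HEK 293T exposed 16 h at 37C, 5% CO2, to compound with 3 nM final calcitriol agonist.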
A short description of assay [15]: qHTS assay to identify small molecule antagonists of the retinoid-related orphan receptor gamma (ROR-gamma) signaling pathway - cell viability counter screen (AID 1159520). Note: nearly all actives have a fitted effect of over 50% in size. In outline: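 Cytotoxicity was read from cellular ATP (CellTiter-Glo luminescence) after 16 hr at 37 C with 1 uM doxycycline induction. The inducer was added 2 hr after compound transfer to Tet-on ROR gamma CHO cells.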

Where “and” joins values, the source holds several entries; their conditions need not be identical. Equal values may be shown once. Records with an inconclusive call do not appear. Where a structure was tested more than once in an assay, its records may differ in their call. Calls of active or inactive are those of the source. Unless noted, calls come from the whole dose curve; as a rule, active = well fitted curve in the direction sought with a large enough effect in the repeat runs; inconclusive = weak or mixed curves; inactive = no such curve, though single readings can be large; an effect the other way counts as inactive or inconclusive.

This passage reports Potency and outcome results from PubChem BioAssay (Tox21).

Chain of Retinoic acid receptor RXR-alpha (Homo sapiens) (P19793 whole entry, looked up): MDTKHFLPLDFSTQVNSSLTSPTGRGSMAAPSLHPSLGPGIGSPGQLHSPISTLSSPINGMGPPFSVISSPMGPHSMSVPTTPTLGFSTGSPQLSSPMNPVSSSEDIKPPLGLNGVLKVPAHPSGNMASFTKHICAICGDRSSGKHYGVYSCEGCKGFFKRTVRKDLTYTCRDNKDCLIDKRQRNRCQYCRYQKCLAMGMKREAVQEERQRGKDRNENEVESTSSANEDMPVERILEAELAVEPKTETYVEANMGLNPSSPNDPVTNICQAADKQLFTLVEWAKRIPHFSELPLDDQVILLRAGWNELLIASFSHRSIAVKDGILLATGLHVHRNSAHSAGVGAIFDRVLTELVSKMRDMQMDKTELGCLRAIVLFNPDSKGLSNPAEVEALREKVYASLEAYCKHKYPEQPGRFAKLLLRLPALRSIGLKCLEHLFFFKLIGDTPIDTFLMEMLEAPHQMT

With `CC(C)(C)C(=O)C1C(=O)c2ccccc2C1=O`, the Potency entry in assay [1], in assay [5], in assay [7], in assay [8], in [9] and in assay [10] was “inactive” each time. The Potency result in assay [11], in assay [12] and in assay [13] was “inactive” in each case. Besides, the result in assay [2], in [3] and in assay [4] was inactive. In addition, the Potency in assay [6] was 17.1 µM (active) and 30.6 µM (active).
Consider `c1ccc2ccccc2c1`, for which the Potency result in assay [1], in assay [14], in assay [5], in assay [15], in assay [6] and in assay [7] was “inactive” each time. The Potency result in [8], in assay [10], in assay [11], in assay [12] and in assay [13] was “inactive” each time. Besides, the call in assay [2], in assay [3] and in [4] was inactive.
With `O=C(c1cc(O)c(O)c(O)c1)c1ccc(O)c(O)c1O`, the Potency result in assay [1], in assay [5], in assay [7], in assay [8], in [9] and in assay [10] was “inactive” in each case. Also, the Potency result in assay [11], in assay [12] and in assay [13] was “inactive” each time. Also, the outcome in assay [2], in [3] and in assay [4] was inactive. Also, the Potency in assay [6] is 21.7 µM (active) and inactive.
Regarding `O=C1N=C(O)CN1/N=C/c1ccc(-c2ccc([N+](=O)[O-])cc2)o1`, the Potency entry in assay [1], in [14], in [5], in assay [15], in [6] and in assay [7] was “inactive” throughout. In addition, the Potency result in [8], in assay [10] and in assay [11] was “inactive” each time. Besides, the outcome in [2], in [3] and in [4] was inactive.
In the case of `Oc1ccc2ccccc2c1`, the Potency entry in assay [1], in assay [5], in [6], in [7], in [8] and in assay [9] was “inactive” in each case. In addition, the Potency result in assay [10], in assay [11], in assay [12] and in [13] was “inactive” throughout. The call in [2], in [3] and in assay [4] was inactive.
Regarding `CCCCC(CC)COC(=O)CCCCCCCC(=O)OCC(CC)CCCC` (centres undefined), the Potency result in assay [1], in assay [14], in [5], in [15], in [7] and in assay [8] was “inactive” each time. For the same compound, the Potency result in [9], in [10] and in assay [11] was “inactive” each time. Further, the call in assay [2], in assay [3] and in assay [4] was inactive.
For the compound `Nc1nc2ncc(CNc3ccc(C(=O)N[C@@H](CCC(=O)O)C(=O)O)cc3)nc2c(=O)[nH]1`, the Potency entry in assay [1], in [5], in [6], in assay [7], in assay [8] and in assay [9] was “inactive” throughout. Besides, the Potency entry in assay [10], in assay [11], in [12] and in [13] was “inactive” in each case. Moreover, the call in [2], in [3] and in assay [4] was inactive.
On to `CCCCCCCCCCCCOCC1CO1` (centres undefined), for which the Potency result in [1], in assay [5], in assay [6], in assay [7], in assay [8] and in [9] was “inactive” in each case. For the same compound, the Potency result in assay [10], in assay [11], in assay [12] and in [13] was “inactive” throughout. In addition, the compound was classed as inactive in [2], in assay [3] and in assay [4].
Turning to `COC(=O)c1ccccc1O`, the Potency entry in assay [1], in assay [5], in assay [15], in assay [6], in assay [7] and in assay [8] was “inactive” throughout. Further, the Potency result in assay [11], in assay [12] and in [13] was “inactive” throughout. The compound was called inactive in [2], in assay [3] and in assay [4]. For the same compound, the Potency in [10] is 43.8 µM (active) and inactive.
With `CC(C)(CO)COC(=O)C(C)(C)CO`, the Potency entry in [1], in assay [5], in assay [15], in [7], in assay [8] and in assay [9] was “inactive” in each case. Further, the Potency result in [10], in [11], in assay [12] and in assay [13] was “inactive” throughout. The compound was called inactive in [2], in assay [3] and in assay [4].
